These results are taken from ChEMBL document CHEMBL3988442, “University of Dundee, Small-Polar-MMV Screening Library” (2021).

For some of these results: Entries with a potency or affinity are not part of this list.

Common to all, as to set-up: scale not given: direction of the effect not stated beside the values
Assay [1] addresses Protein translocase subunit SecA (Escherichia coli (strain K12)) (UniProt P10408). The experiment in a line: Assay to Identify E. coli SecA ATPase Inhibitors. It counts as functional. Particulars: 30 µM.
For assay [2], the target named is T1, Ubiquitin-activating enzyme e1, putative (Leishmania donovani (strain BPK282A1)) (UniProt E9BSI1).
T1 sequence (whole entry): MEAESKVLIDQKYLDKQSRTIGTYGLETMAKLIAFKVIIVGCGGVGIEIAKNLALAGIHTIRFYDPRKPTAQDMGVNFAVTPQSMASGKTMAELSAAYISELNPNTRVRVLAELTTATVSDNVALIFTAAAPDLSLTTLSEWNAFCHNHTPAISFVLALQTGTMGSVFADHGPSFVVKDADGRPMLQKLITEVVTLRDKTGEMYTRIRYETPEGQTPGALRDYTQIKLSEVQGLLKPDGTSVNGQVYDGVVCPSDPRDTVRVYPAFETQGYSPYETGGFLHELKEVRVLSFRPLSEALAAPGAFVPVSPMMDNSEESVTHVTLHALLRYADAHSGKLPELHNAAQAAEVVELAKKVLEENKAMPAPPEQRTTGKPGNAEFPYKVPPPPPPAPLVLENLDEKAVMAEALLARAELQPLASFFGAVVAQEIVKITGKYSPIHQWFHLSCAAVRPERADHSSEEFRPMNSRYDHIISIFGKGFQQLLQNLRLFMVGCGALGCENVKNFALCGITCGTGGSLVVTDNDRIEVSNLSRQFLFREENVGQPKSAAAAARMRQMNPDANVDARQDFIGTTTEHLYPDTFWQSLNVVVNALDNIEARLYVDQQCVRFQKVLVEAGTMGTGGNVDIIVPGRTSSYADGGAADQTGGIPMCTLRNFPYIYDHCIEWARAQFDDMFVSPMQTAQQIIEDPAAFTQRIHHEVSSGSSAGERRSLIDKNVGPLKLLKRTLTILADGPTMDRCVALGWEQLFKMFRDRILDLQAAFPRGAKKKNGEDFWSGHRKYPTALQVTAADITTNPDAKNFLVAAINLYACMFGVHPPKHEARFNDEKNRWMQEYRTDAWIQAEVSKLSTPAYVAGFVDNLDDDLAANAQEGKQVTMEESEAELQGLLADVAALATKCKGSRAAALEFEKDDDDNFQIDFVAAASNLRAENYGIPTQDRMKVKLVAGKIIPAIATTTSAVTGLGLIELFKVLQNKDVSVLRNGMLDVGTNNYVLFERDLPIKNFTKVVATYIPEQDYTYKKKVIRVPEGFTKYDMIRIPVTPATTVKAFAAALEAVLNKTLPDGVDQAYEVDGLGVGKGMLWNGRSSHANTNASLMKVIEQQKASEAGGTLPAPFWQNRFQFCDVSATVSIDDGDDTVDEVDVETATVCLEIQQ
Nature of the assay: Leishmania donovani Ubiquitin Activating Enzyme (LdE1). Particulars: 30 µM. The assay is classed as functional.

In assay [3] the target is AMP-activated protein kinase, AMPK (Homo sapiens) (UniProt P54646+O43741+P54619+Q9UGJ0+Q9Y478+Q13131+Q9UGI9). Nature of the assay: AMP-dependent Kinase enzyme assay. An in vitro enzyme assay that detects ADP turnover that is directly proportional to AMPK activity. This uses naive AMPK that is activated during the assay with MK-8722. It counts as functional. Conditions: 30 µM.

The target in assay [4] is Sialic acid-binding Ig-like lectin 9 (Homo sapiens) (UniProt Q9Y336). Nature of the assay: Hs-Siglec9 ALPHAscreen SOP 20170721. Conditions: 10 µM. (In general: Alpha assays give light when donor and acceptor beads are brought close together.)
Chain of Sialic acid-binding Ig-like lectin 9 (Homo sapiens) (Q9Y336 whole entry): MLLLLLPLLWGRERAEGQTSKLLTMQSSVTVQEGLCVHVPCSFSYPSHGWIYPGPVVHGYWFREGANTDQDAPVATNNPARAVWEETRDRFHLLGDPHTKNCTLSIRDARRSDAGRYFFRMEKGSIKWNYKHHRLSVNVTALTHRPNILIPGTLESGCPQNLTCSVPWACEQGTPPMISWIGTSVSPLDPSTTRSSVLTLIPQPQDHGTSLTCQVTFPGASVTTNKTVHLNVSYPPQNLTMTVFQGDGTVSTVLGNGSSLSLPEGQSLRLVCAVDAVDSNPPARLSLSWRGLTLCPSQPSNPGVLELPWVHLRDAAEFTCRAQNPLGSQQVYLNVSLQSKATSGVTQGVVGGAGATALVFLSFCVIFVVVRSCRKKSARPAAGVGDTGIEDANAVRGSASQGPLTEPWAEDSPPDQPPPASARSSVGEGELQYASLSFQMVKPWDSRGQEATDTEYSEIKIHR
Assay [5] deals with Trypanosoma cruzi. The experiment in a line: Trypanosoma cruzi phosphomannomutase and mannose-1-phosphate guanylyltransferase assay. The assay is classed as functional. Conditions: 10 µM.
The target of assay [6] is T2, Arginase-2, mitochondrial (Homo sapiens) (UniProt P78540).
T2 sequence (whole entry): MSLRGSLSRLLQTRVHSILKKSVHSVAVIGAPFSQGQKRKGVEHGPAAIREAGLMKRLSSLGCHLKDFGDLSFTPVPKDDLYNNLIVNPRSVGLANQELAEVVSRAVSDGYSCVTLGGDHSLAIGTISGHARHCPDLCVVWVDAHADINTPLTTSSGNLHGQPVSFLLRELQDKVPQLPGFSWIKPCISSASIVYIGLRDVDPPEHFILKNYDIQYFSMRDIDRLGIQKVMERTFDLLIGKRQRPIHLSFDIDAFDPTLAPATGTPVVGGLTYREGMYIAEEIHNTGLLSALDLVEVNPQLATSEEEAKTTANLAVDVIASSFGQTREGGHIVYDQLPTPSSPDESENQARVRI
Nature of the assay: in vitro enzyme assay to detect the production of urea directly proportional to the activity of Arginase II. Further: in the data most compounds retested in dose-response had high values. Particulars: 33.3 µM. It counts as functional.

Assay [7] concerns the target T3, Proteasome subunit beta (Trypanosoma cruzi) (UniProt O96673).
T3 sequence (whole entry): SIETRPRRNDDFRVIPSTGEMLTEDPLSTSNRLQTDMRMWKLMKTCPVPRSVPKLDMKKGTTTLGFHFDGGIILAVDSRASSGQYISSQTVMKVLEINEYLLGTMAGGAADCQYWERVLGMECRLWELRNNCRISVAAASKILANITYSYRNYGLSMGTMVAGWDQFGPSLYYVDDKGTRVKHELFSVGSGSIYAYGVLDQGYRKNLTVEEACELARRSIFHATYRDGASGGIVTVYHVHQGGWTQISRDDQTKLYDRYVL
Nature of the assay: Trypanosoma cruzi proteasome chymotrypsin-like activity (TcProtChymo) assay. Further: in the data most compounds retested in dose-response had high values. The assay is classed as functional. Particulars: 9.37 µM.

Assay [8] is filed under the species Homo sapiens. Nature of the assay: To identify inhibition of the IFN signalling (Jak-Stat) pathway via expression of an eGFP reporter gene under the control of an IFN-stimulated response element (ISRE) containing MxA promoter. It counts as functional. Particulars: 30 µM. In general terms: A reporter such as luciferase makes a cellular process visible.
Assay [9] has as its target T4, Tyrosyl-tRNA synthetase, putative (Trypanosoma cruzi (strain CL Brener)) (UniProt Q4DSP6).
T4 sequence (whole entry): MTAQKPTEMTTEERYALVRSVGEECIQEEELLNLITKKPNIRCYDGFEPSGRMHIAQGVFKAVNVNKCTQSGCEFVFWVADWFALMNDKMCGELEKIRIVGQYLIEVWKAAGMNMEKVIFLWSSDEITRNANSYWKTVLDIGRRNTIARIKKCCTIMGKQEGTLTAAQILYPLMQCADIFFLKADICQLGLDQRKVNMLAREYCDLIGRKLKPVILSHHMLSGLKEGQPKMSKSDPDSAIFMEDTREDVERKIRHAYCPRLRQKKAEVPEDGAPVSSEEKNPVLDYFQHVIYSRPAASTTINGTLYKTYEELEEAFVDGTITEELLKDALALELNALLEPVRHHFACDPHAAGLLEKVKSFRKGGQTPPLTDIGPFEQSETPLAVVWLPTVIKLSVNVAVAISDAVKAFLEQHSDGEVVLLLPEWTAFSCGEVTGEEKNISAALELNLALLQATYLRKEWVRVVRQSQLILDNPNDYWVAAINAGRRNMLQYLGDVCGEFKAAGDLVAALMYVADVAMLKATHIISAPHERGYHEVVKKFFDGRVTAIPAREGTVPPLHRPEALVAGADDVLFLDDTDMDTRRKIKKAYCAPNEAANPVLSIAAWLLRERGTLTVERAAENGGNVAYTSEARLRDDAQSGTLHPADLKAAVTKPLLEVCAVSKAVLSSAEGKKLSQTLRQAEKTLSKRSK
Nature of the assay: Trypanosoma cruzi tyrosyl tRNA synthetase (TcYRS) _High Tyrosine SOP. Further: in the data most compounds retested in dose-response had high values. The assay is classed as functional. Particulars: 30 µM.

The target of assay [10] is T4, Tyrosyl-tRNA synthetase, putative (Trypanosoma cruzi (strain CL Brener)). The experiment in a line: Trypanosoma cruzi tyrosyl tRNA synthetase (TcYRS) SOP. The assay is classed as functional. Particulars: 30 µM.
Assay [11] concerns the target Chromo domain-containing protein 1 (Saccharomyces cerevisiae (strain ATCC 204508 / S288c) (Baker's yeast)) (UniProt P32657). Nature of the assay: ScCHD-1 Enzyme Inhibition Assay. Further: in the data most compounds retested in dose-response had high values. It counts as functional. Particulars: 30 µM.

Chain of Protein translocase subunit SecA (Escherichia coli (strain K12)) (P10408 whole entry): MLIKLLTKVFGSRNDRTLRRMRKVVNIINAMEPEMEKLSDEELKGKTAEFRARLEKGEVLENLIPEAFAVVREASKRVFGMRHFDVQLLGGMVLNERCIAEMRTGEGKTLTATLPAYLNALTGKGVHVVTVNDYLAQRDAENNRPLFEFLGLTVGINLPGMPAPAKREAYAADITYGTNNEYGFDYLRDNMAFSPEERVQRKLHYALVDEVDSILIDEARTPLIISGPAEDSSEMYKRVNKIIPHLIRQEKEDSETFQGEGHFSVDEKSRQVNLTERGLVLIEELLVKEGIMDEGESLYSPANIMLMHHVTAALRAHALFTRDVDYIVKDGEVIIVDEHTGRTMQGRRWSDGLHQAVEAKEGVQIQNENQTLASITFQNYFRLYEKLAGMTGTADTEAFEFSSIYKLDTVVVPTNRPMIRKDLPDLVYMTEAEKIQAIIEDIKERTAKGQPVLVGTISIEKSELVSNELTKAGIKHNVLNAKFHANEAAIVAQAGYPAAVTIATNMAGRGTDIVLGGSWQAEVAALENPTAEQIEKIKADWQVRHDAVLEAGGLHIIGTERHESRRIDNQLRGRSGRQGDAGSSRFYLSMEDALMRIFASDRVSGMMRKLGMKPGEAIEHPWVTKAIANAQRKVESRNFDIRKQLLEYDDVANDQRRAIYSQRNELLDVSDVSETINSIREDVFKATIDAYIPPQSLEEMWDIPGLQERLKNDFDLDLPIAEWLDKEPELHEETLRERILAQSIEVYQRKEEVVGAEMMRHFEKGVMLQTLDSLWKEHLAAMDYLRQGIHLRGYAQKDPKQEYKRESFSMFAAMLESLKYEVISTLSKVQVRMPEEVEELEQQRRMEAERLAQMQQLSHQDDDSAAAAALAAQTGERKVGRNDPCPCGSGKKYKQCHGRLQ
Chain of Chromo domain-containing protein 1 (Saccharomyces cerevisiae (strain ATCC 204508 / S288c) (Baker's yeast)) (P32657 whole entry, the tested form may be a part): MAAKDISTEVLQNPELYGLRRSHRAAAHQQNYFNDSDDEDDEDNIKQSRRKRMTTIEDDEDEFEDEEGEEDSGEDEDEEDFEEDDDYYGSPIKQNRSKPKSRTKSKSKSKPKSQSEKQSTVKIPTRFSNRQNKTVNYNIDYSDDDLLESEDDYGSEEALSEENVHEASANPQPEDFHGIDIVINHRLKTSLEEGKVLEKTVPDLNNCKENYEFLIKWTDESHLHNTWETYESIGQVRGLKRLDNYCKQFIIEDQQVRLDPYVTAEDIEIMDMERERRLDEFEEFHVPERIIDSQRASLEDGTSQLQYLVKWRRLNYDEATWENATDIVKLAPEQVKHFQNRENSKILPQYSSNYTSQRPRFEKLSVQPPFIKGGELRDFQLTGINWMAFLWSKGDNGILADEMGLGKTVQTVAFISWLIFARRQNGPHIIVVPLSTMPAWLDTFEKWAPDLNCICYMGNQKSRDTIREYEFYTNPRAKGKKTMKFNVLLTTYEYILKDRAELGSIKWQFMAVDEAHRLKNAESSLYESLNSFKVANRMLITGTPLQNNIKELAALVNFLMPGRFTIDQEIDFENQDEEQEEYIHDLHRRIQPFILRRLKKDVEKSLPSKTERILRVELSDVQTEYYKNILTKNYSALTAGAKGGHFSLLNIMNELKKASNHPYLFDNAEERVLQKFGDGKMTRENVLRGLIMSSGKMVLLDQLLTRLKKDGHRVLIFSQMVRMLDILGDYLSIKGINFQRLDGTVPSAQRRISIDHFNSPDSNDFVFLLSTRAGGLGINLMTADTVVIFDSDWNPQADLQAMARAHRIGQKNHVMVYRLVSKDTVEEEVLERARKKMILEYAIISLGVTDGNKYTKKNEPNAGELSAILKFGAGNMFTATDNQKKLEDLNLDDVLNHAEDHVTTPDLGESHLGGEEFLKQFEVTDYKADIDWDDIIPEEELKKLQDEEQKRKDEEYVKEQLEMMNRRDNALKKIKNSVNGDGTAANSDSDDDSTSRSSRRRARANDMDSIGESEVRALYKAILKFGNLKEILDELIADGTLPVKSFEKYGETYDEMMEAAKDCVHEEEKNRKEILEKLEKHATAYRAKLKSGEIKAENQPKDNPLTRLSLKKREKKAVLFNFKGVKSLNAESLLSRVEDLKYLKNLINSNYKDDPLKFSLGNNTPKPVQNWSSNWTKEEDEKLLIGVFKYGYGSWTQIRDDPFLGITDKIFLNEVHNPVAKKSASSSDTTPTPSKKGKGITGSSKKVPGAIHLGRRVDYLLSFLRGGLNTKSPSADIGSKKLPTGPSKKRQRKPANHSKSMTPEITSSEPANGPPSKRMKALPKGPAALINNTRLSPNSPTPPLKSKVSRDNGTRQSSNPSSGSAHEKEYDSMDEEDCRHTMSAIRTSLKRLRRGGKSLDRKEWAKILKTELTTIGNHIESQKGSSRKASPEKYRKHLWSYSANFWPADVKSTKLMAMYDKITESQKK

With `NC(=O)c1cccc(CC2CCN(C(=O)CO)C2)c1` (stereo not drawn), the Percent Effect is -1.68% in assay [1]; 19.2% in [2]; 10.3% in assay [3]; 10.6% in assay [4]; 3.33% in assay [5]; -0.909% in [6]. The Percent Effect in assay [7] is 15.4%; in assay [8] it was 2.47%; in assay [9], 4.3%; in assay [10], 17.5%; in assay [11], -3.86%.

Regarding `O=C(NC(Cc1ccsc1)c1nccs1)C1CCOCC1` (stereo not drawn), the Percent Effect in assay [1] was -2.92%; in assay [2], 9.46%; in [3], 12.2%; in assay [4], 0.886%; in assay [5] it was -4.74%; in assay [6], -0.232%. Besides, the Percent Effect is 3.12% in assay [7]; 10.9% in assay [8]; 1.07% in assay [9]; 9.09% in assay [10]; 7.79% in assay [11].

In the case of `O=C(CN1CCNCC1)N1CC[C@@H](c2ccc3ccccc3c2)[C@H](O)C1`, the Percent Effect is -0.963% in [1]; 8% in [2]; -4.87% in assay [3]; 12.2% in assay [4]; 0.876% in assay [5]; 2.08% in assay [6]. Also, the Percent Effect in assay [7] was 14.7%; in assay [8], 10.1%; in assay [9], 7.1%; in assay [10], 13.6%; in [11] it was -3.45%.

In the case of `CC(CCc1ccccc1)NC(=O)Nc1cnn(CC(N)=O)c1` (stereo not drawn), the Percent Effect was -2.21% in [1]; 16.5% in assay [2]; -2.88% in assay [3]; 2.1% in assay [4]; -1.74% in assay [5]; -4.52% in [6]. Also, the Percent Effect in assay [7] was 17.8%; in assay [8] it was 8.25%; in assay [9] it was 3.12%; in [10], 20.2%; in assay [11] it was -26.2%.

Take `Cc1cnn(CCNCc2nc(Cc3ccccc3)no2)c1`: the Percent Effect was -0.787% in assay [1]; 0% in assay [2]; -3.33% in assay [3]; -0.739% in assay [4]; -1.32% in assay [5]; 5.75% in assay [6]. Besides, the Percent Effect in [7] is 5.51%; in assay [8] it was 13.2%; in assay [9], 5.39%; in assay [10], 7.32%; in [11] it was 2.72%.

For `O=C(NCCCc1ccncc1)C1CCCN(Cc2ccco2)C1` (stereo not drawn), the Percent Effect in assay [1] was -4.69%; in assay [2], 5.33%; in [3], 3.79%; in assay [4], -5.72%; in assay [5], -10.8%; in assay [6], 1.04%. In addition, the Percent Effect in [7] was 17.6%; in assay [8] it was 29.8%; in assay [9] it was -1.64%; in [10] it was 6.17%; in assay [11], -7.2%.

For `CC(C)Cc1ccc(S(=O)(=O)Nc2ccc(=O)n(C)c2)cc1`, the Percent Effect in assay [1] was -3.52%; in [2] it was 25.3%; in assay [3], -59.7%; in [4] it was -2.55%; in assay [5] it was 3.31%; in assay [6], 0%. For the same compound, the Percent Effect in [7] was 15.5%; in [8] it was 69%; in assay [9], 6.4%; in assay [10], 21.5%; in [11], -7.97%.

With `CC(=O)N1CCOCC2(CCN(Cc3ccc(C)s3)CC2)C1`, the Percent Effect was -3.46% in [1]; 10.7% in assay [2]; -5.5% in assay [3]; -0.245% in assay [4]; 6.37% in [5]; -51.8% in assay [6]. Besides, the Percent Effect was 2.91% in assay [7]; -1.39% in assay [8]; 4.17% in [9]; 5% in assay [10]; -7.22% in assay [11].
